Source: PubChem (National Center for Advancing Translational Sciences (NCATS))
NPR1 antag: antagonists of human natriuretic peptide receptor Npr1; HEK293 hNpr1 GloSensor cGMP, ANP-stimulated luminescence; AID 1347048; hit rate 1.6% among 76,000; Potency, µM (titrated, usually from 46.3 µM), most hits filed as inhibitors; calls by dose curve; further: nearly all actives have a fitted effect of over 60% in size
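Compound pre-incubated 30 min at room temperature on GloSensor-loaded HEK293 cells stably carrying hNpr1 and the pGS-40F cGMP biosensor. Stimulation uses hNppA at 0.1 nM final; luminescence is taken at baseline and 20 min post-agonist.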
HEK cytotox: HEK 293 cell cytotoxicity; HEK 293 viability, ATP luminescence (CellTiter-Glo), 48-72 h; AID 1345083; hit rate 6.6% among 94,000; Potency, µM (titrated, usually from 115 µM), hits mostly inhibitors; further: nearly all actives have a fitted effect of over 60% in size
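250 HEK 293 cells/well; compound by pintool; incubated 48 or 72 hr at 37 degree Celsius; CellTiter-Glo added, 10 min RT, luminescence imaged.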
GPT2 inh: blocks human glutamate pyruvate transaminase 2; Recombinant GPT2, coupled pyruvate oxidase/HRP Amplex Red fluorescence; Potency, µM (series often up to 57.7 µM), actives largely listed as inhibitors; hit rate 0.25% among 100,000; Q8TD30; further: nearly all actives have a fitted effect of over 60% in size
Target sequence (Q8TD30 whole entry, looked up): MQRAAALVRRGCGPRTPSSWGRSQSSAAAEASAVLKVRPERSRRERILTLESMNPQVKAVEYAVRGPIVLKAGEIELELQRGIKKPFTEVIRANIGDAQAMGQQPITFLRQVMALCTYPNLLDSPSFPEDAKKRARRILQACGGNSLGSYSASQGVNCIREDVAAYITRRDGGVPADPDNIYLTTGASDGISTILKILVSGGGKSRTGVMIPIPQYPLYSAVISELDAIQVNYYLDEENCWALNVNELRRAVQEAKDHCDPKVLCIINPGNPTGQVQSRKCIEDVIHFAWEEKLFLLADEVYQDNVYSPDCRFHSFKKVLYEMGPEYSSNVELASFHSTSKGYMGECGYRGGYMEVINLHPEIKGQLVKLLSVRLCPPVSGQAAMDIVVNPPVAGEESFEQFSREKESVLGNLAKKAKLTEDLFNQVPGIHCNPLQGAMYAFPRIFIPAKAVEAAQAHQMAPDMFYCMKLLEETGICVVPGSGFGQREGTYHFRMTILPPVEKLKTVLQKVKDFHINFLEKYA
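Recombinant GPT2 (10ng/uL) with 250uM a-KG and 2mM L-alanine, 30 min at room temperature, in HEPES pH 7.5 buffer. Pyruvate detected by pyruvate oxidase/HRP/Amplex Red fluorescence after 30 min in the dark; AOA (50uM) as positive control.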
NIH3T3 tox: kills NIH 3T3 cells; NIH 3T3 viability, CellTiter-Glo ATP luminescence, 48-72 h; Potency, µM (highest dose often 96.7 µM), usual class: inhibitors; hit rate 4.3% among 94,000; further: nearly all actives have a fitted effect of over 55% in size
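First NIH 3T3 cells are plated at 400 cells/well; next compound is pinned in; then plates incubate 48 or 72 hr at 37 °C; finally CellTiter-Glo is added and luminescence read after 10 min.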
Luciferase inh: Photinus pyralis luciferase inhibition. P08659. purified P. pyralis luciferase, luminescence, biochemical. Potency, µM (top dose mostly 115 µM), hits mostly inhibitors. hit rate 2.5% among 76,000. AID 1347043; further: nearly all actives have a fitted effect of over 65% in size
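Purified P. pyralis luciferase (10nM final) in 50mM Tris acetate pH 7.5, 10mM Mg acetate, 0.01% Tween-20, 0.05% BSA with 10uM D-luciferin and 10uM ATP. Compounds titrated qHTS. Luminescence imaged on CCD.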
A number is an active result; i = inactive; ? = inconclusive; nt = no result given; ! = not confirmed by another sample. Only some compounds are listed: those with a hit (about 10% of all), similar ones and a draw of the others. Unless noted, the call rests on the fitted dose curve; in most records, active means well fitted curve in the direction sought with a large enough effect; inconclusive means small, poorly fitted or top-dose-only effect, or another doubt; inactive means no such curve, though single readings can be large; an effect the other way counts as inactive or inconclusive.

SMILES | NPR1 antag | HEK cytotox | GPT2 inh | NIH3T3 tox | Luciferase inh
COc1ccccc1C(=O)NC[C@H]1Cn2c(-c3ccc(Cl)cc3)cnc2CO1 | ? | 13µM | i | 10µM | i
O=C(CCc1conc1-c1cccc(F)c1)NCc1ccc(F)cc1 | i | ? | i | ? | 45µM
COc1ccc(C(=O)N2C[C@@H]3OCC(=O)N(Cc4ccccc4)[C@@H]3C2)cc1 | i | ? | i | i | i
COc1cccc(C(=O)Nc2cc(-c3ccncc3)nn2C)c1 | nt | ? | i | ? | nt
O=C(CCn1cnnn1)N1CCCC(CCc2cccc(C(F)(F)F)c2)C1 (stereo not drawn) | i | 17.8µM | ? | ? | i
COc1ncc(-c2cnc3[nH]cc(CC(=O)N4CCOCC4)c3c2)cn1 | i | i | i | 79µM | i
Cc1ccccc1CC(=O)N1CCCC(c2noc(COc3ccccc3)n2)C1 (stereo not drawn) | i | 45µM | i | ? | i
CC(=O)N1CCN(Cc2nc3c(n2Cc2ccccc2)C(=O)N(Cc2cccc(Cl)c2)CCN3)CC1 | i | ? | i | i | i
COc1ccc(CCC(=O)N2CCC(Oc3ccc(-c4noc(C)n4)cc3)C2)cc1 (stereo not drawn) | i | ? | i | i | 40µM
Cc1nn(-c2ccc(F)cc2)c(Oc2ccc(F)cc2F)c1CCC(=O)NC(C)C | i | ? | i | ? | i
CN(Cc1ccc(F)cc1)Cc1ccc(-c2ccccc2)cc1 | i | i | i | i | i
Cn1cc(-c2cc(-c3ccncc3)c3cncn3c2)cn1 | i | ? | ? | 40µM | i
Cc1ccc(CN2CCc3oc(C)c(C(=O)NCCN4CCN(C)CC4)c3C2)cc1 | i | i | i | i | i
COc1cccc(C(=O)N2CCN(c3ccc4ncc(-c5cccc(C(F)(F)F)c5)n4n3)CC2)c1 | nt | ? | nt | 11µM | nt
Cc1cccc(N2CCN(C(=O)CCc3ccnc(N4CCCC4)c3)CC2)c1 | i | ? | i | i | i
O=C(CN1C(=O)NC2(CCOCC2)C1=O)Nc1ccc2c(c1)OCCO2 | i | i | i | i | 45µM
Cc1nc(-c2ccc(OC3CCN(C(=O)c4nn(C)c5ccccc45)C3)cc2)no1 (stereo not drawn) | i | 45µM | i | ? | i
O=C1CCN(S(=O)(=O)c2ccccc2)CCCN(C(=O)Nc2ccccc2F)CCN1 | i | i | i | i | i
O=C(CCc1ccnc(N2CCOCC2)c1)Nc1ccc2c(c1)OCO2 | i | i | i | i | 35µM
COc1ccc(N2CCN(C(=O)CN3C(=O)NC4(CCC(C)CC4)C3=O)CC2)cc1 (stereo not drawn) | i | i | ? | i | i
Cn1nccc1C(=O)N1CCC2(CC1)OC(=O)N(Cc1ccccc1)C2(C)c1ccccc1 (stereo not drawn) | i | i | i | ? | i
O=C(COc1ccc(Cl)cc1)N1CCN(c2cc(-c3ccccc3)[nH]n2)CC1 | i | 89.1µM | i | ? | i
Cc1nn(-c2ccc(F)cc2)c(Oc2ccc(F)cc2F)c1CCC(=O)N(C)C(C)C | i | 39.8µM | i | ? | i
O=C(NCc1ccccc1)c1ccccc1OC1CN(Cc2cccnc2F)C1 | nt | ? | i | ? | nt
O=C(NCc1ccccn1)c1nc2sccn2c1-c1cccnc1 | nt | i | i | i | nt
SMILES | NPR1 antag | HEK cytotox | GPT2 inh | NIH3T3 tox | Luciferase inh
CC1=C[C@@H](CNC(=O)c2cnccn2)[C@H](C(C)C)C[C@H]1Cc1nc2ccc(C)cc2[nH]1 | ? | 32µM | i | ? | i
CNC(=O)c1cc2cc(-c3c(C)noc3C)nc(-c3cccnc3OC)c2o1 | i | ? | ? | ? | i
O=C(N[C@H]1CO[C@H]2[C@@H]1OC[C@@H]2n1cc(CC2CCCCC2)nn1)C1CC1 | i | i | i | 32µM | i
CNC(=O)c1cc(C2CC2)nc2onc(C3CCN(C(=O)Nc4ccc(C)c(F)c4)C3)c12 (stereo not drawn) | nt | 44.7µM | nt | ? | nt
Cc1nc(CN2C[C@H](C(=O)NCCOc3ccccc3)C[C@@H]2c2ccc(F)cc2)cs1 | i | 89µM | i | 56µM | i
O=C(C1CCCCC1)N1CCCC2(CC(c3ccccn3)=NO2)C1 (stereo not drawn) | nt | i | i | i | nt
Cc1noc(C)c1CN1CCC2(CC1)COCCN2C(=O)OCc1ccccc1 | i | ? | i | i | i
CN(C)c1cccc(-c2cn(C)c(=O)n3cc(COc4ccnn4C)nc23)c1 | i | ? | i | ? | i
COC[C@H]1CCCN1C(=O)C[C@@H]1O[C@H](CNC(=O)Nc2cccc(F)c2)[C@@H](O)[C@H]1O | i | i | i | i | i
CN(C)C1CCN(Cc2cc3cc4c(cc3nc2-c2ccc(Cl)cc2)OCO4)C1 (stereo not drawn) | i | ? | i | ? | 28µM
CN(Cc1cn(C)c2ccccc12)C1CCc2nn(CC3CC3)c(=O)n2CC1 (stereo not drawn) | i | 32µM | i | 35µM | i
CCc1cc(=O)n(CC(=O)N2CCN(c3ccc(OC)cc3)CC2)c(-c2ccccc2)n1 | i | i | i | i | i
COc1ccc(-n2nc(C3CCN(Cc4ccc(C(F)(F)F)cc4)CC3)[nH]c2=O)cc1 | ? | 31.6µM! | i | ? | i
CC1=C[C@@H](CNCc2ccc(F)cc2)[C@H](C(C)C)C[C@H]1Cc1nnc(-c2cncn2C)o1 | i | 45µM | i | ? | i
CC(=O)c1cc(CN2CCC(c3nnc4n3CCCCC4)CC2)n(C)c1 | i | i | i | i | i
O=C(NCc1cccc(Cl)c1)[C@@H]1CCCN1c1nccc(Nc2ccccc2Cl)n1 | nt | 35µM | i | ? | nt
COCCN(Cc1ccsc1)Cc1cn[nH]c1-c1ccc(F)cc1 | i | 89.1µM | i | i | i
Cc1noc(C)c1CCC(=O)NC1CCc2nnc(C)n2CC1 (stereo not drawn) | i | i | i | i | i
CNC(=O)[C@@H]1CN(C(=O)C2CC=CC2)C[C@H]1CO | i | i | i | i | i
O=C(c1cccc(O)c1)N1CCc2c(n(Cc3cccnc3)n(-c3ccccc3)c2=O)C1 | i | i | i | ? | i
O=C(NCCc1ccccc1F)c1ccc2nnc(-c3ccc(OC(F)(F)F)cc3)n2c1 | nt | ? | i | ? | nt
Cc1ccc(Nc2ccnc(N3CCCC(C(=O)N4CCN(c5ncccn5)CC4)C3)n2)cc1 (stereo not drawn) | nt | 20µM | i | ? | nt
COc1ccc(CNCc2ccc(C)s2)cc1OCC(O)CN1CCCCC1 (stereo not drawn) | i | 79µM | i | ? | i
COc1cccc(CNC(=O)Cn2cccc2-c2nc(-c3ccccc3)no2)c1OC | i | i | i | i | i
CCOCC(=O)Nc1nn(-c2ccc(F)cc2)c2cccc(N3CCOC3=O)c12 | i | ? | i | i | 35µM
CCCCN(CCC(=O)NCCc1ccccc1)C(=O)c1cc(C)oc1C | ? | 14.1µM | i | 35.5µM | i
Cc1cnc(C2CCN(C(=O)C3CCCC3)C2)n1Cc1ccccc1 (stereo not drawn) | i | i | i | i | i
Fc1ccc(CNC2(Cc3cc(-c4ccccc4)on3)COC2)cc1 | ? | 89.1µM | i | i | i
O=C(NC1CCN(Cc2cccc(-c3cccs3)c2)CC1)c1ccc(C(F)(F)F)cc1 | nt | ? | i | ? | nt
